# In article PMC4336329 (PLoS ONE, 2015):
# Out of some 310,000 compounds screened, about 14,000 (4.5%) showed an effect of 50% or more. Effects have a minus sign here. For the sample, strong results were picked, then their nearest neighbours and some compounds at random.
# Target: human ether-à-go-go-related gene (hERG) potassium channel (human, UniProt Q12809)
# Assay: primary screen, population patch clamp on CHO cells stably expressing hERG; higher = less effect of the substance
# 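Note: peak tail current of the secondary pulse compared with the same well before compound.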
# Sequence of human ether-à-go-go-related gene (hERG) potassium channel (Q12809 whole entry, looked up): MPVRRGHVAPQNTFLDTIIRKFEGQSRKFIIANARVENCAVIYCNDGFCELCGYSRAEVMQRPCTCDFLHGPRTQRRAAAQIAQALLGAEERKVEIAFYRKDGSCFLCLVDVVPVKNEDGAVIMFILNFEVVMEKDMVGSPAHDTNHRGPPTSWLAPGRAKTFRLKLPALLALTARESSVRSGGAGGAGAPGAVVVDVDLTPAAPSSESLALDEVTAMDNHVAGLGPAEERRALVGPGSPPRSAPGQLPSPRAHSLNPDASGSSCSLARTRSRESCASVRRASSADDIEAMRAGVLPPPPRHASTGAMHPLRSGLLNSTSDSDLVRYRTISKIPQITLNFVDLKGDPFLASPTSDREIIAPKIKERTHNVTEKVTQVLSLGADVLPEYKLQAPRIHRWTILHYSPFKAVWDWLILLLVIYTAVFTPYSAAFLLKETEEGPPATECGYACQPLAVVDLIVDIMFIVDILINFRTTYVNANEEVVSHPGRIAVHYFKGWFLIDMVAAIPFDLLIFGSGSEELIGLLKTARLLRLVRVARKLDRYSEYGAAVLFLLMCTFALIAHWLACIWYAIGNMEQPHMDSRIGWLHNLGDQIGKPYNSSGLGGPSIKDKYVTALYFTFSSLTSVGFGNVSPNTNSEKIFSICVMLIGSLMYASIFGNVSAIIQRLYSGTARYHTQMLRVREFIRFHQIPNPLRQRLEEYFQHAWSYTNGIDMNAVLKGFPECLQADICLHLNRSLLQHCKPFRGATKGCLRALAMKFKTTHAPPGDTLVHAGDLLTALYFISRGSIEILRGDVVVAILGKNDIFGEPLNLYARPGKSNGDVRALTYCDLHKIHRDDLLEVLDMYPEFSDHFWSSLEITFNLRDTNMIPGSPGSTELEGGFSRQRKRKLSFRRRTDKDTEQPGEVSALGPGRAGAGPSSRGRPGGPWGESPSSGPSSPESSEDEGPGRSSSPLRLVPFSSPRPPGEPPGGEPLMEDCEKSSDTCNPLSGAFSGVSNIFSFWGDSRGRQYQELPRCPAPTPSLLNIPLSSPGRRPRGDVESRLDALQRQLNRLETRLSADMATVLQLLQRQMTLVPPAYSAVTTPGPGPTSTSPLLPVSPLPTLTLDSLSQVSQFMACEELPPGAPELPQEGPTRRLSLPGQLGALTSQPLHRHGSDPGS
row,Structure (SMILES),"hERG current change (%, negative = inhibition) at 10uM"
1,NC(=O)C1CCN(C(=O)/C(=C/c2ccco2)NC(=O)c2ccccc2)CC1,11.2%
2,COc1ccc(NS(=O)(=O)c2ccc(NS(=O)(=O)c3cccs3)cc2)cc1,11.8%
3,Cc1c(CCOC(=O)C23CC4CC(CC(C4)C2)C3)sc[n+]1Cc1ccccc1.[Cl-],-8.89%
4,Cc1c(C(=O)NCCSCc2cccc(C(F)(F)F)c2)cnn1-c1ccc(F)cc1,-64.6%
5,N#CCC(=O)Nc1ncn(Cc2ccccc2Cl)n1,15.4%
6,COCCNC(=O)C(=O)NNC(=O)CCc1ccccc1,8.78%
7,Cc1cccc(NC(=O)CN2CCN(C(=O)c3oc4c(Cl)cccc4c3C)CC2)c1C,-43.6%
8,CC1(C)SC(=S)N(/N=C/c2cccnc2)C1N(O)C(=O)Nc1ccccc1 (stereo not shown),-5.91%
9,Cc1c(C(=O)c2ccccc2C(=O)O)sc2ccccc12,15%
10,C[C@@H](CN1C2=NC[C@H](C)N2C[C@H]1Cc1ccc(O)cc1)NC(=O)CCC1CCCCC1,-11.9%
11,COc1cccc(OCc2cc(C(=O)N(C)Cc3nc4ccccc4[nH]3)no2)c1,-37.1%
12,CC(=O)Oc1c(C(=O)c2nnc(C)o2)c(=O)n(Cc2ccccc2)c2ccccc12,1.56%
13,O=C(Nc1ccc(Cl)cc1)C(Cl)C(=O)c1ccccc1 (stereo not shown),-3.81%
14,COc1ccc(C)cc1S(=O)(=O)Nc1ccc(F)cc1,-1.24%
15,COC(=O)c1ccccc1NC(=O)c1cc2nc(C3CC3)cc(C(F)(F)F)n2n1,9.42%
16,Cc1c(C(=O)OC2CCC(C)CC2)[nH]c2c1C(=O)CCC2 (stereo not shown),-3.25%
17,COc1ccc(CCNC(=O)NC2CCCCC2)cc1,0.125%
18,O=S(=O)(c1ccc(F)cc1)c1nc(-c2ccccc2F)oc1N1CCCCC1,-20%
19,COCCn1c(C)cc(C(=O)CSc2ccc3ccccc3n2)c1C,-0.727%
20,Cc1ccc(S(=O)(=O)NCC(=O)N(CC(=O)NCc2ccco2)Cc2ccco2)cc1,-23.5%
21,Cc1ccccc1CN1CCCOCCS1(=O)=O,-0.4%
22,Cc1ccc(S(=O)(=O)Cc2ccc(C(=O)N3CCC(C(N)=O)CC3)o2)cc1,30.7%

row,Structure (SMILES),"hERG current change (%, negative = inhibition) at 10uM"
1,O=C1C2C3C=CC(C4CC34)C2C(=O)N1c1cc(Cl)ccn1 (stereo not shown),2.55%
2,CN(Cc1cnn(C)c1)Cc1nc(-c2ccc(Cl)cc2)no1,-4.26%
3,CCn1cc(CN2CCC(C(=O)Nc3ccc(Oc4cccnc4)cc3)CC2)cn1,-19%
4,COc1ccc(N2CCN(c3cc(C)nc4ccc(OC)cc34)CC2)cc1,-69.1%
5,C(=C\c1ccccc1)/CN1CCN(Cc2nc(Cc3ccccc3)no2)CC1,-65.1%
6,O=C(NCCOc1ccccc1F)c1cc([N+](=O)[O-])ccc1N1CCOCC1,-45.1%
7,CCCN(C(=O)Cc1ccc(S(=O)(=O)N2CCOCC2)s1)c1c(N)n(Cc2ccccc2)c(=O)[nH]c1=O,16.8%
8,CN(Cc1ccccc1)C(=O)c1[nH]cnc1C(=O)NCc1ccc(CNC(=O)OC(C)(C)C)cc1,-6.68%
9,Cc1c(Cl)c([N+](=O)[O-])nn1CCCC(=O)O,9.17%
10,O=c1c2cc(NC(=S)NCCN3CCCCCC3)ccc2nc2n1CCCCC2,-1.38%
11,COCCCNC(=O)CN(C1CCCCC1)S(=O)(=O)c1ccc(C)cc1,-0.742%
12,COc1ccc(/C=C/C(=O)NC(=S)NN2CCCCC2c2cccnc2)cc1OC (stereo not shown),3.25%
13,COC(=O)/C=C1\SC(=NC(=O)c2cccc(Cl)c2)NC1=O,-79.5%
14,COc1ccc(NC(=O)C2CCN(S(=O)(=O)c3ccc4[nH]c(=O)oc4c3)CC2)c(OC)c1,3.47%
15,CCOC(=O)N1CCc2c(sc(NC(=O)CN3CCN(C)CC3)c2C(=O)Nc2ccccc2)C1,-77.2%
16,CC[C@H](C)Cc1cn([C@@H](CCCN=C(NC(=O)OC(C)(C)C)NC(=O)OC(C)(C)C)C(=O)NCCCCCCCCCCC(=O)N2CCN(C(=O)OC(C)(C)C)CC2)nn1,4.2%
17,O=C(NCCS(=O)(=O)N1CCN(c2ccccc2)CC1)c1ccco1,-14.5%
18,COc1ccc(C(CC(=O)NCc2ccco2)c2ccc(F)cc2)cc1 (stereo not shown),-22.4%
19,CC(=O)N1CCCc2cc(S(=O)(=O)N3CCCC(C(=O)Nc4ccccc4C)C3)ccc21 (stereo not shown),10.9%
20,COC(=O)C1=C(C(=O)OC)[C@@H]2N(C)c3ccccc3[C@@]23C[C@@H](C(=O)OC)N(C(=O)COCc2ccccc2)C3=N1,-9.16%
21,CCN(CC)C(=O)Nc1ccc(C(=O)OC)cc1,-1.77%
22,CCOc1ccc(/C=N/NC(=O)c2c(C)n(C)c3ccc(OC)cc23)cc1,-5.78%

row,Structure (SMILES),"hERG current change (%, negative = inhibition) at 10uM"
1,COc1ccc(OC)c(CCNC(=O)Cn2nc(C)c3c(C)n(-c4ccccc4)nc3c2=O)c1,5%
2,Cc1ccc(Cn2c(=N)n(CC(O)COc3ccccc3)c3ccccc32)cc1.Cl (stereo not shown),-68.9%
3,CCOC(=O)N1CCC(NC(=O)c2cc3c(-c4ccccc4F)nn(C)c3s2)CC1,13.5%
4,CNC(=S)NCC(O)c1ccc([N+](=O)[O-])cc1 (stereo not shown),5.5%
5,C/C(CC(=O)NCc1ccco1)=N\NC(=O)COc1ccc(Cl)cc1Cl,-65.6%
6,Cc1nc2cc(C(F)(F)F)ccc2n1C1CCN(CC(=O)NC(C)(C)C)CC1,-19.4%
7,O=C(Nc1cccc(O)c1)c1noc2c1CCCCC2,-8.56%
8,COc1ccc(C(=O)C2CCCN(Cc3cccn3-c3nccs3)C2)cc1OC (stereo not shown),-82%
9,COc1ccc(N2CCN(C(=O)NC3CC(=O)N(c4ccc(OC)cc4)C3)CC2)cc1 (stereo not shown),-35.9%
10,Cc1nn(-c2ccccc2)c(C)c1C(=O)NCc1ccccc1F,3.78%
11,O=C(O)Cc1ccc(NC(=O)c2ccc3c(c2)C(=O)N(CC2CCCO2)C3=O)cc1 (stereo not shown),12.6%
12,COc1ccccc1N1CCN(CCOc2c(OC)cccc2OC)CC1.Cl,-34.6%
13,COc1ccccc1-n1cnc2cc(C(=O)NC3CCCC3)ccc21,-65.5%
14,CCNC(=S)N(CCc1c(C)[nH]c2ccc(F)cc12)Cc1cccnc1,-26.5%
15,COc1cc(C(CC(=O)Nc2ccccn2)N2Cc3ccccc3C2=O)cc(OC)c1OC (stereo not shown),-11.5%
16,Cc1ccc(S(=O)(=O)NNC(=S)Nc2ccccc2)cc1,3.05%
17,Cc1cc(-c2ccc(C)c(S(=O)(=O)NCCCN3CCN(c4ccccc4)CC3)c2)on1,-33.2%
18,Cc1ccc(C)c(N2CC(C(=O)O)CC2=O)c1 (stereo not shown),-2.08%
19,Cc1cc(C)n2nc(C)c(-c3ccc(Cl)cc3)c2n1,27.1%
20,c1ccc2sc(C3CCN(Cc4nnnn4Cc4ccc5c(c4)OCO5)CC3)nc2c1,-8.73%
21,CS(=O)(=O)N1CCN(c2ccnc3cc(Cl)ccc23)CC1,-78.6%
22,Cc1[nH]c2ccccc2c1C(=O)CN1CC=C(c2ccccc2)CC1,-52.4%

row,Structure (SMILES),"hERG current change (%, negative = inhibition) at 10uM"
1,CCOc1ccccc1NC(=S)N1CCC(NC(=O)NC23CC4CC(CC(C4)C2)C3)CC1,-13.7%
2,Cc1nc2c(-c3ccccc3)c(C)nn2c(C)c1CCC(=O)N1CCOCC1,-33.9%
3,COc1ccc2cc(N=Cc3nc(-c4ccc(C)cc4)oc3O)cnc2c1,1.84%
4,CCOC(=O)c1c(NC(=O)C[n+]2ccc(Cc3ccccc3)cc2)sc(C)c1C.[Cl-],-43.5%
5,Cc1ccc(S(=O)(=O)N(Cc2ccccc2)c2ccccc2C(=O)N2CCCCC2)cc1,-28.6%
6,S=C(Nc1ccc(Cl)cc1)NC1CC2CCCC(C1)N2C1CCCC1 (stereo not shown),-55.5%
7,C/C(CC(=O)NCc1ccc(Cl)cc1)=N\NC(=O)COc1ccc(C)cc1Br,-33.1%
8,Cn1nnnc1SCCNCc1ccccc1OCc1ccccc1,-9.36%
9,COc1ccccc1S(=O)(=O)Cc1ccc(C(=O)NCc2ccc(C)cc2)o1,-28.4%
10,O=C1CCc2cc(S(=O)(=O)N3CCC(C(=O)NCc4ccccn4)CC3)ccc2N1,16.9%
11,Cc1ccc(OCC(=O)Nc2ccccc2N2CCCC2)c(C)c1,-3.14%
12,COc1cc(CCCN[C@H](CN)Cc2ccccc2)cc(OC)c1OC,-4.22%
13,COc1cccc(Cl)c1NC(=O)N1CCN(c2ccnc3cc(Cl)ccc23)CC1,-44.1%
14,CN(CC1CCCCO1)C(=O)c1cc(COc2ccc(F)cc2Cl)on1 (stereo not shown),-87.1%
15,COCc1ccc(C(=O)N(C)CC2CCCN(CCc3ccc(Cl)cc3)C2)o1 (stereo not shown),-78.9%
16,COc1cc2cc(C(c3nnnn3Cc3ccc(F)cc3)N3CCCCCC3)c(=O)[nH]c2cc1OC (stereo not shown),-74%
17,CC(=O)c1c(N2CCN(C)CC2)nc(=S)n(-c2cc(C)ccc2C)c1C,28.7%
18,O=C(CN1CCCCC1)Nc1cc(Cl)ccc1Cl,-0.685%
19,CC(C)N1C(=O)CCC1C(=O)NC1CCCC1 (stereo not shown),-3.05%
20,Cc1ccc(S(=O)(=O)N2CCN(C(=O)CCC(=O)N3CCc4ccccc43)CC2)cc1,-62.2%
21,CCOc1ccc(CNCCc2ccc(S(N)(=O)=O)cc2)cc1.Cl,-70.1%
22,OCC1(Cc2ccccc2)CCN(Cc2cnc(-c3cccc4ccccc34)nc2)CC1,10.8%
